# Measurements reported in PubChem BioAssay (NCI).
# The panel holds about 83,000 compounds, 20% with a hit somewhere; the sample as a whole holds those more often.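 Note: values are percent growth. 100 is the growth of untreated cells, values between 100 and 0 indicate rising inhibition; between -100 and 0 indicates cell death.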 Unmarked numbers belong to inactive results. The source made the active and inactive calls.
# System: A498 renal
# Assay: NCI-60 one-dose screen, 48 h (100 = growth as untreated, 0 = no growth, -100 = all killed)
# Conditions: 10 µM
# Protocol: Growth inhibition of the A498 human tumor cell line is measured as a screen for anti-cancer activity. Cells are grown in 96 well plates and exposed to the test compound for 48 hours. Compounds are tested at a single concentration, which is 10^-5 M for most compounds. The reported endpoint is percent growth (GI% or GIPRCNT), where numbers from 0 - 100% represent growth inhibition, and numbers from -100% - 0 represent cell death. For example, a value of 40 represents 60% growth inhibition. A value of 0 means no net growth occurred over the course of the experiment. A value of -40 indicates 40% of cells at the beginning of the experiment died by the end of the experiment. A value of -100 means all cells are dead at the end of the experiment.
# NCI-60 Human Tumor Cell Lines Screen was performed using the standard one-dose NCI protocol, which is described in more detail at https://dtp.cancer.gov/discovery_development/nci-60/default.htm.
# Compounds with GIPRCNT values below 10 were considered active. Activity score was based on GIPRCNT using the following formula: […]
# Score is 0 for GIPRCNT values of 100 or above, 50 for GIPRCNT values of 0, and 100 for GIPRCNT values of -100.
row,SMILES,growth
1,COc1ccc(C2=N[C@@H](Cc3ccccc3)C(=O)Nc3ccsc32)cc1,35.8%
2,CCCCN1CCCC[C@@H]1C(=O)N[C@H](C(=O)N(C)[C@H](C[C@@H](OC(C)=O)c1nc(C(=O)NC2CCC(C(=O)OC)CC2)cs1)C(C)C)C(C)C (stereo not given in full),22.3%
3,C=C1C(=O)O[C@H]2[C@H]1CC/C(COC(=O)C(=O)c1cn(Cc3ccccc3)c3ccccc13)=C\CC[C@@]1(C)O[C@@H]21,52.4%
4,Cc1ccc2c(C(C[N+](=O)[O-])c3cccs3)c(-c3ccccc3)[nH]c2c1 (stereo not given),-19.6% (active)
5,CC1(C)N=C(N)N=C(N)N1c1ccc(CCC(=O)Nc2ccc(S(=O)(=O)F)cc2)c(Cl)c1,34.8%
6,O=[N+]([O-])c1cc([N+](=O)[O-])c(Cl)cc1Cl,80.1%
7,CC(=O)Oc1ccccc1C(=O)NCCC[Se]C#N,-2.68% (active)
8,Cc1cnc(/C=C/C(=O)O)cc1-c1cc2c(cc1C)C(C)(C)CCC2(C)C,105%
9,CC(=O)O[C@H](C[C@H](C(C)C)N(C)C(=O)[C@@H](NC(=O)[C@H]1CCCCN1C)C(C)C)c1nc(C(=O)N[C@@H](Cc2ccccc2)C[C@H](C)C(=O)O)c(C(C)C)s1,-8.17% (active)
10,COC(=O)[C@@H](C)C[C@H](Cc1ccccc1)NC(=O)c1csc([C@@H](C[C@H](C(C)C)N(C)C(=O)[C@H](C)NC(=O)[C@H]2CCCN2C)OC(C)=O)n1,53.4%
11,Nc1ccc(OCCNS(=O)(=O)c2cccc(S(=O)(=O)F)c2)c(Cl)c1,70.8%
12,Nc1c(F)cc(-c2nc3cc(F)ccc3[se]2)cc1Br,31.4%
13,Fc1cccc(NCOOC2(OOCNc3cccc(F)c3)CCCCC2)c1,92.4%
14,CCn1c2ccccc2c2cc(C(=O)c3cccc4c3CCCN4)ccc21,112%
15,CNC(=O)Oc1ccc(C(C)(C)C)cc1OC(=O)NC,98.8%
16,CCCCC1(CCC)C(=O)NC(=S)NC1=O,129%
17,CC[C@H](C)[C@H](NC(=O)c1cccn1C)C(=O)N(C)[C@H](C[C@@H](OC(C)=O)c1nc(C(=O)N[C@@H](Cc2ccccc2)C[C@H](C)C(=O)OC)cs1)C(C)C,-2.8% (active)
18,C/C(=C\c1ccn(-c2ccccc2N)n1)[C@@H]1C[C@@H]2O[C@]2(C)CCC[C@H](C)[C@H](O)[C@@H](C)C(=O)C(C)(C)[C@@H](O)CC(=O)O1,13%
19,C=CCCCCCCCCC(=O)[O-].C=CCCCCCCCCC(=O)[O-].[Zn+2],92.7%
20,Clc1ccc2nnnn2n1,78.7%

row,SMILES,growth
1,O=C(CCCC1CCCCC1)OCC(Cl)(Cl)Cl,60.6%
2,O=[N+]([O-])CC(O)C(Cl)(Cl)Cl (stereo not given),87.3%
3,COc1cc2c(cc1OCCCCn1c(-c3cccs3)nc3ccccc31)N=C[C@@H]1CCCN1C2=O,-53.9% (active)
4,CC1=C(CN)C2=C(C)C3(CC3)[C@@](C)(O)C(=O)C2=C1,68.6%
5,COC(=O)[C@@]1(C)CC[C@]2(C)CC[C@]3(C)C4=CC=C5C(=CC(=O)C(O)=C5C)[C@]4(C)CC[C@@]3(C)[C@@H]2C1,-97.9% (active)
6,COc1ccc(S(=O)(=O)N(Cc2ccc3c(c2)C=CC(C)(C)O3)c2ccccc2)cc1OC,77.8%
7,Fc1ccc(N2COOC3(OOC2)C2CC4CC(C2)CC3C4)cc1,90.1%
8,COC(=O)[C@@H](C)C[C@H](Cc1ccccc1)NC(=O)c1csc([C@@H](C[C@H](C(C)C)N(C)C(=O)[C@H](C)NC(=O)[C@H]2CCCCN2C)OC(C)=O)n1,56.4%
9,CCc1ccccc1[C@@H]1C[C@]2(C)CCO[C@@H]2OO1,102%
10,CC[C@H](NC(=O)[C@H]1CCCCN1C)C(=O)N(C)[C@H](C[C@@H](OC(C)=O)c1nc(C(=O)N[C@@H](Cc2ccccc2)C[C@H](C)C(=O)O)cs1)C(C)C,-8.18% (active)
11,CCOC(=O)C(Cc1ccc(N(CCCl)CCCl)cc1)NC(=O)C(CC(C)C)NC(C)=O (stereo not given),86.5%
12,ClCCN(CCCl)c1nc(Cl)c(C2CC(c3ccccc3)=NN2c2cc(Cl)cc(Cl)c2)s1 (stereo not given),116%
13,CCCCCCCCCCCCCCCCCC1OC[C@@H](COC(=O)O[C@@H](C(=O)O[C@H]2C[C@@]3(O)[C@@H](OC(=O)c4ccccc4)[C@@H]4[C@]5(OC(C)=O)CO[C@@H]5C[C@H](O)[C@@]4(C)C(=O)[C@H](OC(C)=O)C(=C2C)C3(C)C)[C@@H](NC(=O)c2ccccc2)c2ccccc2)O1 (stereo not given in full),70.9%
14,CN1C(=O)N[C@H]2[C@@H]3NC(=O)c4ccc(Br)n4[C@@H]3C[C@]21O,-47.8% (active)
15,CC(=O)[O][Hg][O]C(C)=O,117%
16,CC[C@H](C)[C@H](NC(=O)C12C3C4C1C1C2C3C41NC(C)=O)C(=O)N(C)[C@H](C[C@@H](OC(C)=O)c1nc(C(=O)N[C@@H](Cc2ccccc2)C[C@H](C)C(=O)OC)cs1)C(C)C (stereo not given in full),-10.4% (active)
17,COC1OC(CO)C(O)C(O)[CH]1[Hg][O]C(C)=O (stereo not given),106%
18,C[S+]1C=Cc2ccccc2C1c1ccc(Cl)cc1 (stereo not given),96%
19,COC(=O)C12CC(NC(=O)c3csc([C@@H](C[C@H](C(C)C)N(C)C(=O)[C@@H](NC(=O)[C@H]4CCCCN4C)C(C)C)OC(C)=O)n3)(C1)C2,-1.32% (active)
20,CCCCCCCCCCCCNC(c1ccccc1)C(O)c1ccccc1 (stereo not given),116%
